# Assay results from PubChem BioAssay (EPA / NIEHS).
# Records with an inconclusive call do not appear. Activity calls are given as the source filed them. How the source made its calls, unless noted: active means hit-call score of the fitted dose curve at least 0.9, where 1 is the maximum; inconclusive means response in the unintended direction; inactive means score below 0.9.
# Assays:
# [1] = target: Cellular tumor antigen p53 (Homo sapiens) (UniProt P04637); assay: TOX21_p53_BLA_p4_ratio: Tox21 HCT-116 p53 Agonism Beta-lactamase Assay, Ratio, Phase 4 (AID 2283601)
# In short: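 HCT-116 p53 beta-lactamase reporter cells (4000/well) preincubated 5 h, then compound (217-fold dilution of DMSO stock) for 16 h at 37C. CCF4-AM substrate added 2 h at room temperature; 460/530 nm emission ratio fitted upward versus DMSO.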
# [2] = Tanguay_ZF_120hpf_MORT_legacy: (Legacy) Oregon State University Tanguay Lab 120 Hour Post-fertilization zebrafish Assay for Mortality (AID 2283633)
# In short: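 5D WT zebrafish, chorion removed 4 hpf; 1 embryo/well from 6 hpf; static exposure to 120 hpf, 28C, dark, sealed. Final DMSO 0.64%. Readout: binary mortality, brightfield, 24 + 120 hpf; DMSO as negative control.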
# [3] = Tanguay_ZF_120hpf_YSE_legacy: (Legacy) Oregon State University Tanguay Lab 120 Hour Post-fertilization zebrafish Assay for Yolk Sac Edema (AID 2283634)
# In short: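 Dechorionate (pronase, 4 hpf) → place one 6 hpf embryo per well → static compound exposure, sealed and foil-covered, 28C, to 120 hpf → record yolk sac edema as present or absent. Final DMSO 0.64%.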
# [4] = Tanguay_ZF_120hpf_AXIS_legacy: (Legacy) Oregon State University Tanguay Lab 120 Hour Post-fertilization zebrafish Assay for Body Axis Malformation (AID 2283635)
# In short: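 Chorion is removed with pronase at 4 hpf, then single 6 hpf embryos are dosed (final DMSO 0.64%) and held statically at 28C in sealed, foil-covered plates. At 120 hpf body axis malformation is recorded as present or absent.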
# [5] = Tanguay_ZF_120hpf_EYE_legacy: (Legacy) Oregon State University Tanguay Lab 120 Hour Post-fertilization zebrafish Assay for Eye Malformation (AID 2283636)
# In short: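 Dechorionated Tropical 5D zebrafish embryos, one per well from 6 hpf, static exposure to 120 hpf at 28C, 0.64% DMSO. Eye malformation scored present/absent by brightfield; dead embryos not scored.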
# [6] = Tanguay_ZF_120hpf_SNOU_legacy: (Legacy) Oregon State University Tanguay Lab 120 Hour Post-fertilization zebrafish Assay for Snout Malformation (AID 2283637)
# In short: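 Dechorionated tropical 5D wild-type zebrafish embryos exposed statically from 6 to 120 hpf at 28C, one per well, in 0.64% DMSO. Snout malformation scored as present/absent by brightfield at 120 hpf; dead embryos not scored.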
# [7] = Tanguay_ZF_120hpf_JAW_legacy: (Legacy) Oregon State University Tanguay Lab 120 Hour Post-fertilization zebrafish Assay for Jaw Malformation (AID 2283638)
# In short: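 Steps: dechorionate 4 hpf embryos (pronase); plate 1/well at 6 hpf; add test chemical, 0.64% DMSO final; seal, cover, hold at 28C statically to 120 hpf; score jaw defect presence/absence microscopically. Dead embryos not scored.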
# [8] = Tanguay_ZF_120hpf_OTIC_legacy: (Legacy) Oregon State University Tanguay Lab 120 Hour Post-fertilization zebrafish Assay for Otic Vesicle Malformation (AID 2283639)
# In short: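 Otic vesicle malformation is read as a yes/no morphology call at 120 hpf. Exposure is static at 28C with 0.64% (vol/vol) DMSO; embryos that die are excluded from non-mortality endpoints.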
# [9] = Tanguay_ZF_120hpf_BRAI_legacy: (Legacy) Oregon State University Tanguay Lab 120 Hour Post-fertilization zebrafish Assay for Brain Malformation (AID 2283641)
# In short: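 Wild-type 5D larvae, static waterborne exposure to 120 hpf, 28C, 0.64% v/v DMSO. Brightfield scoring of brain defects, binary; dead embryos excluded. Positive ctrl 5uM trimethyltin chloride.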
# [10] = Tanguay_ZF_120hpf_PFIN_legacy: (Legacy) Oregon State University Tanguay Lab 120 Hour Post-fertilization zebrafish Assay for Pectoral Fin Malformation (AID 2283648);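 further: each larva judged yes or no for fin defect by brightfield with dead larvae skipped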
# In short: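 Dechorionated Tropical 5D wild-type zebrafish embryos, one per well, statically exposed from 6 to 120 hpf at 28C with 0.64% DMSO final. Pectoral fin malformation scored present/absent by brightfield at 120 hpf; not scored in dead embryos.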
# [11] = Tanguay_ZF_120hpf_CFIN_legacy: (Legacy) Oregon State University Tanguay Lab 120 Hour Post-fertilization zebrafish Assay for Caudal Fin Malformation (AID 2283649)
# In short: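 Binary presence or absence of caudal fin malformation at 120 hpf, read by brightfield microscopy, with DMSO as baseline. Larvae came from 5D wild-type embryos exposed statically from 6 hpf at 28C after pronase dechorionation.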
# [12] = Tanguay_ZF_120hpf_PIG_legacy: (Legacy) Oregon State University Tanguay Lab 120 Hour Post-fertilization zebrafish Assay for Pigmentation Malformation (AID 2283650)
# In short: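 Dechorionated Tropical 5D wild-type embryos, one per well from 6 hpf, statically exposed at 28C in the dark until 120 hpf, 0.64% DMSO final. Pigmentation scored present/absent by brightfield microscopy; dead embryos not scored; fitted versus DMSO.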
# [13] = Tanguay_ZF_120hpf_CIRC_legacy: (Legacy) Oregon State University Tanguay Lab 120 Hour Post-fertilization zebrafish Assay for Circulatory Malformation (AID 2283651)
# In short: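 Using wild-type Tropical 5D zebrafish, we exposed dechorionated embryos from 6 to 120 hpf in embryo medium with 0.64% DMSO. Circulatory defects were scored as present or absent; 5uM trimethyltin chloride served as positive control.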
# [14] = Tanguay_ZF_120hpf_TRUN_legacy: (Legacy) Oregon State University Tanguay Lab 120 Hour Post-fertilization zebrafish Assay for Truncated Body (AID 2283655)
# In short: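 Truncated body is recorded as a binary endpoint at 120 hpf by brightfield imaging of wild-type 5D larvae. Exposure runs statically from 6 hpf at 28C with 0.64% DMSO; embryos dying earlier are not scored.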
# [15] = Tanguay_ZF_120hpf_NC_legacy: (Legacy) Oregon State University Tanguay Lab 120 Hour Post-fertilization zebrafish Assay for Notochord and Tail Malformation (AID 2283656)
# In short: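 Dechorionated 5D zebrafish, 1/well from 6 hpf; static exposure to 120 hpf, 28C, sealed, dark; final DMSO 0.64% v/v. NC scored binary (present/absent); dead embryos not scored. Fit vs DMSO baseline, gain direction.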
# [16] = Tanguay_ZF_120hpf_TR_legacy: (Legacy) Oregon State University Tanguay Lab 120 Hour Post-fertilization zebrafish Assay for Touch Response (AID 2283667)
# In short: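 Tropical 5D wild-type zebrafish embryos statically exposed to 120 hpf at 28°C, sealed and dark-covered, 0.64% DMSO final; touch response scored as present/absent by brightfield microscopy at 120 hpf. Trimethyltin chloride 5 uM positive control; dead embryos not scored.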
# [17] = STM_H9_OrnithineISnorm_perc: Stemina devTOX quickPredict H9 human embryonic stem cell (hESC)-based Assay for Ornithine (ORN) Metabolite Biomarker, Normalized (AID 2283712; active means hit-call score of the fitted dose curve at least 0.9, where 1 is the maximum; inactive means score below 0.9;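 further: ornithine released into spent medium during last day measured by mass spectrometry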)
# In short: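 Cells: undifferentiated H9 hESC. Dosing: 72 h, media replaced every 24 h. Sample: final 24-h conditioned media, 40% acetonitrile. Read: UPLC-HRMS ornithine area vs 13C standard, % DMSO control.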
# [18] = STM_H9_CystineISnorm_perc: Stemina devTOX quickPredict H9 human embryonic stem cell (hESC)-based Assay for Cystine (CYSS) Metabolite Biomarker, Normalized (AID 2283713; active means hit-call score of the fitted dose curve at least 0.9, where 1 is the maximum; inactive means score below 0.9)
# In short: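 Secreted cystine was measured by UPLC-HRMS in H9 hESC medium after 72h compound exposure with 24-hourly replenishment. Values are standard-normalized areas relative to 0.1% DMSO.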
# Chain of Cellular tumor antigen p53 (Homo sapiens) (P04637 whole entry, looked up): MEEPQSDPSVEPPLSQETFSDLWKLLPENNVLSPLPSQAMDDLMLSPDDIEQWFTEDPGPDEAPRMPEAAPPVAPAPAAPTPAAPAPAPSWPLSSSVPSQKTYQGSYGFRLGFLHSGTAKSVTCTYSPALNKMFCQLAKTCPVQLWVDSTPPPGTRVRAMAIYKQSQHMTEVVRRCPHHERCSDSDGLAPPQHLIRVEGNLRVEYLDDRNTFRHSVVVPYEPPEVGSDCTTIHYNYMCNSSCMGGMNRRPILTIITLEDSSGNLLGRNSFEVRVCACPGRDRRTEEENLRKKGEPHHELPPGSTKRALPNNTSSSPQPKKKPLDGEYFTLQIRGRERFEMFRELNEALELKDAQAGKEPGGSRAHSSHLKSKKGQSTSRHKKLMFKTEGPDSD
smiles,measurement,setting,value
c1cc[n+]2c(c1)-c1cccc[n+]1CC2,outcome,[1],inactive
same,outcome,[2],inactive
same,outcome,[3],inactive
same,outcome,[4],inactive
same,outcome,[5],inactive
same,outcome,[6],inactive
same,outcome,[7],inactive
same,outcome,[8],inactive
same,outcome,[9],inactive
same,outcome,[10],inactive
same,outcome,[11],inactive
same,outcome,[12],inactive
same,outcome,[13],inactive
same,outcome,[14],inactive
same,outcome,[15],inactive
same,outcome,[16],inactive
same,AC50,[17],8.35 µM (active)
same,AC50,[18],1.7 µM (active)
